Assay results reported in PubChem BioAssay (NCI).
About 79,000 compounds went through this panel and 15% of them were active in at least one assay; those are over-represented in the sample as a whole. Activity calls are given as the source filed them. Cut-off read from the data, not from the text of the source: active = growth inhibition above about 70%; inactive = the rest.

Key:
[1] = NCI Yeast Anticancer Drug Screen. Data for the rad50 strain (AID 155);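 note: 0% = growth of vehicle-only cultures of the same strain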; details: S. cerevisiae rad50 strain growth inhibition; at 50.0 µM; hits give high values
How it was run: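 Growth of the mutant yeast was measured after compound exposure and referenced to vehicle-treated cultures.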

[2] = NCI Yeast Anticancer Drug Screen. Data for the mec2-1 strain (AID 157); details: S. cerevisiae mec2-1 strain, at 50.0 µM, hits give high values
How it was run: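 Test agents were screened against the mec2-1 yeast strain, with defined DNA repair or cell cycle alteration. Growth was scored as inhibition against vehicle-only controls.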

[3] = NCI Yeast Anticancer Drug Screen. Data for the sgs1 mgt1 strain (AID 161);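 note: 0% = growth of cultures given vehicle only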; details: S. cerevisiae sgs1 mgt1 strain, at 50.0 µM, hits give high values
How it was run: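 Read-out: growth inhibition vs vehicle controls. Cells: mutant yeast strain deficient in DNA damage repair.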

[4] = NCI Yeast Anticancer Drug Screen. Data for the cln2 rad14 strain (AID 165);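 note: 0% = growth equal to vehicle treated cultures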; details: S. cerevisiae cln2 rad14 strain, at 50.0 µM, hits give high values
How it was run: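 Growth of compound-exposed yeast (cln2 rad14 genotype) measured and expressed as inhibition relative to vehicle.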

[5] = NCI Yeast Anticancer Drug Screen. Data for the bub3 strain (AID 167); details: S. cerevisiae bub3 mutant strain, at 50.0 µM, hits give high values
How it was run: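 Whole-cell yeast assay. The mutant strain was incubated with compounds, and growth inhibition was determined by comparison with vehicle-treated cells.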

[6] = NCI Yeast Anticancer Drug Screen. Data for the mlh1 rad18 strain (AID 175); details: S. cerevisiae mlh1 rad18 strain growth inhibition; at 50.0 µM; hits give high values
How it was run: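 In this whole-cell yeast screen, a strain with altered DNA damage repair is challenged with compound, and its growth is measured against matched vehicle-treated controls.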

Measured: growth inhibition

COc1cccc(C=NC23CC4CC(CC(C4)C2)C3)c1
inactive: [1] -22.2% | [2] -3.15% | [3] 3.65% | [4] -0.9% | [5] 6.85% | [6] -6.8%

CCCCC(=O)N/N=C\c1cc(Cl)ccc1[N+](=O)[O-]
inactive: [1] 17.6% | [2] 1.6% | [3] -6.65% | [4] 33.2% | [5] 7.7% | [6] 1.05%

NC12CCC(CC1)C2
inactive: [1] -14.3% | [2] 13.3% | [3] -14.1% | [4] -6.25% | [5] -10.4% | [6] -4.8%

O=C(c1ccccc1)c1cccnc1
inactive: [1] -10.6% | [2] -18.3% | [3] -17.4% | [4] -25.1% | [5] -45.2% | [6] -35.4%

CN(C)C(=S)/N=C1\SCS(=O)(=O)N1C
inactive: [1] 14.2% | [2] 6.55% | [3] -6% | [4] 7.7% | [5] -6.6% | [6] 9.15%

OC(c1ccccc1)(c1ccc(-c2ccccc2)cc1)c1cccc2ccccc12 (stereo unspecified)
inactive: [1] 28.3% | [2] -14.2% | [3] 21.8% | [4] 9.2% | [5] -2.6% | [6] 5.35%

CCC(C(=O)OC)C1CCCCC1 (stereo unspecified)
inactive: [1] 24.8% | [2] -27.8% | [3] -12.3% | [4] -7.65% | [5] -10.7% | [6] 22.4%

Cc1ccc(Nc2nc3ccccc3nc2NS(=O)(=O)c2ccc(N)cc2)cc1
inactive: [1] 20.2% | [2] 11.8% | [3] 13.3% | [4] 5.85% | [5] 7.45% | [6] -4.2%

CS(=O)CC(=N\N)/C(CS(C)=O)=N/N (stereo unspecified)
inactive: [1] -60% | [2] -20.8% | [3] -19.7% | [4] -21.4% | [5] -1.15% | [6] -5.75%

CNCC(C(=O)C(CNC)c1ccccc1)c1ccccc1 (stereo unspecified)
inactive: [1] -1.15% | [2] -6.45% | [3] 11.4% | [4] 7.6% | [5] 4% | [6] 21.9%

COc1ccccc1NC(=O)C1=C(C)NC(C)=C(C(=O)Nc2ccccc2OC)C1c1ccc(C(C)C)cc1
inactive: [1] 18.2% | [2] 3.35% | [3] 11.8% | [4] 29.6% | [5] -11.8% | [6] 33.8%

CC(=O)N(c1ccc(F)c(F)c1)c1ccc(F)c(F)c1
inactive: [1] -18.3% | [2] -5.55% | [3] -0.9% | [4] 1.5% | [5] 19.6% | [6] 14.2%

C[N+](C)(CCCN1C(=O)c2cccc3c(Br)ccc(c23)C1=O)Cc1ccc(Cl)c(Cl)c1
active: [1] 97.8% | [2] 98% | [3] 98.3% | [4] 95.8% | [5] 95.7% | [6] 98%

CC12CCCC=C1N(C=O)c1ccccc12 (stereo unspecified)
inactive: [1] -6.1% | [2] 26.3% | [3] 14.7% | [4] 11.6% | [5] -28.1% | [6] 16.8%

CC1C2=C(CCCC2=O)O/C1=N\O (stereo unspecified)
inactive: [1] 11.4% | [2] -6.85% | [3] -0.85% | [4] -24.9% | [5] 6.7% | [6] 12.2%

COc1cc2c(c(OC)c1OC)-c1ccc(OC)c(=O)cc1[C@@H](NC(=O)c1ccccc1)CC2
inactive: [1] 11.7% | [2] 7.15% | [3] 18.7% | [4] -0.05% | [5] 14.2% | [6] 18.9%

Cn1ncc2c(=O)[nH]c(-c3ccccc3)nc21
inactive: [1] -0.75% | [2] -8.35% | [3] -5.9% | [4] 3.55% | [5] -3.05% | [6] -6.3%

COc1cc(OC)c(NC(=O)ON2C(=O)c3ccccc3C2=O)cc1Cl
inactive: [1] 8.2% | [2] -1.75% | [3] -2.3% | [4] 11.8% | [5] 0.5% | [6] 24.6%

O=c1c2cnc3c4cccnc4ccc3c2[nH]n1-c1ccccc1
inactive: [1] -22.6% | [2] 8.15% | [3] 14.2% | [4] -15.4% | [5] -9.85% | [6] -2.8%

COc1cc(CO)c(CO)cc1OC
inactive: [1] -5.05% | [2] -3.2% | [3] -5.65% | [4] -10.8% | [5] 4% | [6] -8.95%

O=C1COCCO1
inactive: [1] 2.45% | [2] -8.55% | [3] 6.45% | [4] -14% | [5] -6.55% | [6] -19.5%

Clc1ccccc1OCCNC1CC1
inactive: [1] 20.7% | [2] -0.1% | [3] -10.8% | [4] -45% | [5] 4.95% | [6] 1.7%

NNC(=O)Cc1ccc2ccccc2c1
inactive: [1] 12.3% | [2] -32.1% | [3] 4.45% | [4] -7.05% | [5] 4.6% | [6] 12%

Cc1ccc([Se](=C(C(=O)c2ccccc2)C(=O)c2ccccc2)c2ccc(C)cc2)cc1
inactive: [2] 11.7% | [3] 35.7% | [4] 9.85% | [5] 4.95% | [6] 54.6%
active: [1] 82.4%

CCO/C=C1/N=C(c2cccc3ccccc23)OC1=O
inactive: [1] 3.15% | [2] -1.5% | [3] 5.7% | [4] -64.2% | [5] -1.85% | [6] 5.55%

NC(=O)c1n[nH]n(-c2ccccc2)c1=O
inactive: [1] -13.2% | [2] -5.35% | [3] -7.75% | [4] 0.15% | [5] -19.9% | [6] 3.85%

O=C1c2c(nc3ccccc3c2-c2ccccc2)CN1Nc1ccccn1
inactive: [1] -2.5% | [2] -4.1% | [3] 6.8% | [4] 12.8% | [5] -5.7% | [6] -33.9%

CC(=O)NCCc1ccc(OC(C)=O)c(OC(C)=O)c1
inactive: [1] 0.15% | [2] -10.6% | [3] 26.2% | [4] 6.45% | [5] 23.4% | [6] 16.1%

CCCCN(CCCC)C1(c2ccccc2)OC(c2ccccc2)=CC1=O (stereo unspecified)
inactive: [1] 1.45% | [2] 5.75% | [3] -0.55% | [4] -10.5% | [5] 2.8% | [6] 20.6%

Cc1ccc(S(=O)(=O)N/N=C(\c2nc3ccc([N+](=O)[O-])cc3[nH]c2=O)C(O)c2ccccc2Cl)cc1 (stereo unspecified)
inactive: [1] -1.2% | [2] -9.35% | [3] 11.6% | [4] 5.85% | [5] 10.3% | [6] 23.8%

O=S(=O)(O)c1cc(O)c2c(N=Nc3c(S(=O)(=O)O)cc4cc(S(=O)(=O)O)cc(N=Nc5c(S(=O)(=O)O)cc6cc(S(=O)(=O)O)cc(O)c6c5O)c4c3O)cc(S(=O)(=O)O)cc2c1
inactive: [1] -4.7% | [2] 26.6% | [3] 5.45% | [4] -14.8% | [5] -7.6% | [6] 8.5%

c1ccc2[nH]c(-c3nc4ccccc4s3)cc2c1
inactive: [1] -3.75% | [2] -4.45% | [3] 0.05% | [4] -60.1% | [5] -12% | [6] 1.25%

C=C1CC2C(=O)N(c3ccccc3)C(=O)C2CC1n1[nH]c(=O)n(Cc2ccccc2)c1=O (stereo unspecified)
inactive: [1] 3.8% | [2] 3.1% | [3] 9.65% | [4] -29.8% | [5] 15.7% | [6] -5.7%

CN(C)c1ccc(/C=C(\C#N)c2ccc(Cl)cc2Cl)cc1
inactive: [1] -15.8% | [2] -14.7% | [3] -0.35% | [4] -25.6% | [5] 7% | [6] 0.95%

S=c1[nH]nc(-c2ccccc2)n1/N=C\c1ccc(-c2ccc(Cl)cc2)o1
inactive: [1] 6.4% | [2] -21.5% | [3] -0.7% | [4] 14.8% | [5] -2.35% | [6] 5.5%

CCOc1ccccc1OCC
inactive: [1] 25.1% | [2] -27.2% | [3] -25.9% | [4] 12.3% | [5] -11.2% | [6] 21.2%

CC(Nc1cccc(Cl)c1)c1ccncc1 (stereo unspecified)
inactive: [1] 4.05% | [2] 12% | [3] -15.2% | [4] -5.55% | [5] 24.6% | [6] -11.4%

CC1C2CC(CC2(C)O)C1(C)C (stereo unspecified)
inactive: [1] 8.45% | [2] -3.1% | [3] 3.35% | [4] 9.05% | [5] -3.3% | [6] -7.35%

COc1cc(C(C)O)c[n+](Cc2ccccc2)c1 (stereo unspecified)
inactive: [1] -31.6% | [2] -7.3% | [3] -16.1% | [4] 3.6% | [5] -18.9% | [6] -18.9%

Nc1nc2nn(-c3ccc(C(=O)NC(CCC(=O)O)C(=O)O)cc3)nc2c(=O)[nH]1 (stereo unspecified)
inactive: [1] 7.05% | [2] 2.75% | [3] 12.9% | [4] 30.5% | [5] 9.05% | [6] -1.4%

COc1ccc2c(c1)CCCN2c1ccc(N=C(N)N)cc1
inactive: [1] 2.95% | [2] -6.35% | [3] -1.75% | [4] -17.8% | [5] 27.9% | [6] 16.5%
